# Test results as given in PubChem BioAssay.
# Where “and” joins values, the source holds several entries; their conditions need not be identical. Equal values may be shown once. For some of these results: Potency and affinity values are given separately. Some of the results follow. Calls of active or inactive are those of the source. Unless noted, how the calls were made is not given here.
# How the values were obtained:
# [1] = target: Cell division control protein 42 homolog (Homo sapiens) (UniProt P60953); assay: inhibition of fluorescent GTP binding to wildtype Cdc42 – biochemical, multiplex bead flow cytometry, Bodipy-FL-GTP, dose response (AID 1334;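 active means fitted half-maximal concentration within the tested range, moderate curve steepness, significant signal drop, and little compound fluorescence or bead-linkage interference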); settings: bead-based flow cytometry, Bodipy-FL-GTP binding to GST-Cdc42; at 100 µM (top of the series) unless noted
# Cell division control protein 42 homolog (Homo sapiens), sequence (P60953 whole entry, looked up): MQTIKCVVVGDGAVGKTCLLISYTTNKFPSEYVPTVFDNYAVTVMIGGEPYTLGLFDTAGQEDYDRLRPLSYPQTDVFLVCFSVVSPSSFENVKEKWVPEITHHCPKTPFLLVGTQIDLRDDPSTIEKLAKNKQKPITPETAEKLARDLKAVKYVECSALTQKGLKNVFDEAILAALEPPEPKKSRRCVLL
# [2] = target: GTPase HRas (Homo sapiens) (UniProt P01112); assay: Ras wt fluorescent GTP loading blockade – biochemical, wildtype, multiplex bead flow cytometry, dose response (AID 1335;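 active means fitted half-maximal concentration within 10 nM to 100 µM, steepness 0.5 to 2, significant signal drop, low assay interference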); settings: bead-based flow cytometry, Bodipy-GTP binding to GST-Ras; at 100 µM (top of the series) unless noted
# GTPase HRas (Homo sapiens), sequence (P01112 whole entry, looked up): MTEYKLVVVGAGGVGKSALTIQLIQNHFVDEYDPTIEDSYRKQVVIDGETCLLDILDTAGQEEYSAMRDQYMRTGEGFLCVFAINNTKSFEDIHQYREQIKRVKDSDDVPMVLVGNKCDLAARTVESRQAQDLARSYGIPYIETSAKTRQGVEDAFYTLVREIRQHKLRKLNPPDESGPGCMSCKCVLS
# [3] = tested on: Ras-related protein Rab-7a (dog), GTP binding; assay: blockers of fluorescent GTP binding to Rab7 – biochemical, wildtype, multiplex bead flow cytometry, dose response (AID 1336)
# [4] = target: Ras-related C3 botulinum toxin substrate 1 (Homo sapiens) (UniProt P63000); assay: inhibition of wildtype Rac1 nucleotide loading – biochemical, multiplex bead flow cytometry, dose response (AID 1340;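 active means dose curve with midpoint inside tested range, moderate steepness, plateau gap beyond fit error, low compound glow and bead-link interference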); settings: GST-Rac1 beads, Bodipy-FL-GTP binding; at 100 µM (top of the series) unless noted
# [5] = target: GTPase HRas (Homo sapiens) (UniProt P01112); assay: blockade of GTP loading onto mutant Ras – biochemical, activated mutant, multiplex bead flow cytometry, dose response (AID 1341;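 active means dose-response curve with midpoint inside the tested range, moderate steepness, significant amplitude and little compound fluorescence or bead-attachment interference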;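 further: GST-tagged constitutively activated Ras mutant immobilized on beads and multiplexed with other GTPases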)
# [6] = target: Regulator of G-protein signaling 16 (Homo sapiens) (UniProt O15492); assay: small molecules altering RGS protein interactions with GNAO1 – biochemical, multiplexed beads, flow cytometry, RGS4/7/8/16/19, primary screen (AID 1504); settings: multiplexed bead flow cytometry, measured here: RGS16 interaction, at 10 µM;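 further: fluorescently labeled Galpha-o bound to GDP with aluminium fluoride binding biotinylated RGS beads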
# [7] = target: Regulator of G-protein signaling 19 (Homo sapiens) (UniProt P49795); assay: as above; settings: multiplexed bead flow cytometry, measured here: RGS19 interaction, at 10 µM
# [8] = target: Regulator of G-protein signaling 4 (Homo sapiens) + Guanine nucleotide-binding protein G(o) subunit alpha (Homo sapiens) (UniProt P49798+P09471); assay: as above; settings: multiplexed bead flow cytometry, at 10 µM
# Regulator of G-protein signaling 4 (Homo sapiens) + Guanine nucleotide-binding protein G(o) subunit alpha (Homo sapiens), sequence (P09471 whole entry, looked up): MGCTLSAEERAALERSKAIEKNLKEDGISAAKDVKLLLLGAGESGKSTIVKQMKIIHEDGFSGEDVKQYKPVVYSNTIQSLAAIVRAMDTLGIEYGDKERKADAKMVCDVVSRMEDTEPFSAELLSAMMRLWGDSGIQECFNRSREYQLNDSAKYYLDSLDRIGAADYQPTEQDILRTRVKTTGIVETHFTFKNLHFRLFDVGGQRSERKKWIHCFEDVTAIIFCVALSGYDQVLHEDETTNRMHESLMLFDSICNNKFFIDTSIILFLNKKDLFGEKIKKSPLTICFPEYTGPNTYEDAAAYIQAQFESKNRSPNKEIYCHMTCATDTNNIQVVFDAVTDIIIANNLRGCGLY
# Regulator of G-protein signaling 4 (Homo sapiens) + Guanine nucleotide-binding protein G(o) subunit alpha (Homo sapiens), sequence (P49798 whole entry, looked up): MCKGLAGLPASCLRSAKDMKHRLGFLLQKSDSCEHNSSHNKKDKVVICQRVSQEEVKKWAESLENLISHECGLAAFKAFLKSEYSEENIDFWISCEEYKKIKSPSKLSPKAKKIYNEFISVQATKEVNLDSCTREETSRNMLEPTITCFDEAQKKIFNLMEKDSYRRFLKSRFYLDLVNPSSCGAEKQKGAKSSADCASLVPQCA
# [9] = target: Regulator of G-protein signaling 7 (Homo sapiens) (UniProt P49802); assay: as above; settings: multiplexed bead flow cytometry, measured here: RGS7 interaction, at 10 µM
# [10] = target: Regulator of G-protein signaling 8 (Homo sapiens) (UniProt P57771); assay: as above; settings: multiplexed bead flow cytometry, measured here: RGS8 interaction, at 10 µM
# [11] = interference with biotin-avidin bead interaction – biochemical, flow cytometry, bead-based, counter-screen for RGS protein interaction modulators (AID 1783;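 active means inhibition above 50%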;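 further: median green fluorescence of gated singlet beads compared with DMSO control wells; 0% = DMSO wells and 100% = complete loss of bead fluorescence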); settings: streptavidin beads, fluorescein-biotin binding; at 10 µM, stronger effect = higher value
# [12] = target: Guanine nucleotide-binding protein G(o) subunit alpha (Homo sapiens) (UniProt P09471); assay: retest of RGS8-Galphao interaction hits – biochemical, multiplexed bead flow cytometry, single concentration, confirmation (AID 1836; in the data active means binding response below about 72% or above about 130%; inactive means in between;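 further: Galphao activated as GDP AlF4 complex before binding bead RGS8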); settings: bead-based flow cytometry RGS8-Galphao binding, fluorescence; at 10 µM; actives lie on both sides
# Guanine nucleotide-binding protein G(o) subunit alpha (Homo sapiens), sequence (P09471 whole entry, looked up): as the sequence (P09471 whole entry, looked up) above
# [13] = target: Guanine nucleotide-binding protein G(o) subunit alpha (Homo sapiens) (UniProt P09471); assay: retest of RGS7-Galphao interaction hits – biochemical, multiplexed bead flow cytometry, single concentration, confirmation (AID 1837; in the data active means response below about 75% or above about 130%; inactive means in between;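 further: fluorescent Galphao activated with GDP and aluminum fluoride binding bead-coupled RGS7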); settings: bead-based flow cytometry RGS7-Galphao binding; at 10 µM; actives lie on both sides
# [14] = target: Regulator of G-protein signaling 16 (Homo sapiens) + Guanine nucleotide-binding protein G(o) subunit alpha (Homo sapiens) (UniProt O15492+P09471); assay: RGS16 and Galphao interaction regulators – biochemical, single concentration, multiplexed bead flow cytometry, confirmation (AID 1838; in the data active means response below about 74% or above about 130%; inactive means in between;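 further: Galphao activated as the GDP aluminium fluoride complex binding bead-coupled RGS16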); settings: bead-based flow cytometry, at 10 µM, actives lie on both sides
# Regulator of G-protein signaling 16 (Homo sapiens) + Guanine nucleotide-binding protein G(o) subunit alpha (Homo sapiens), sequence (O15492 whole entry, looked up): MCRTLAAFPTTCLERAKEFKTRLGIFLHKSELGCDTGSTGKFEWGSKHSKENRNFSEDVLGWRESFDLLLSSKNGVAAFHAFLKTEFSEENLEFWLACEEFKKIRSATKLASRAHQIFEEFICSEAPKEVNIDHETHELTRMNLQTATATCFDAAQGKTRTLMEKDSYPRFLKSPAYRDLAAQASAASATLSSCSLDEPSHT
# Regulator of G-protein signaling 16 (Homo sapiens) + Guanine nucleotide-binding protein G(o) subunit alpha (Homo sapiens), sequence (P09471 whole entry, looked up): as the sequence (P09471 whole entry, looked up) above
# [15] = target: Guanine nucleotide-binding protein G(o) subunit alpha (Homo sapiens) (UniProt P09471); assay: RGS4 and Galphao interaction regulators – biochemical, single concentration, multiplexed bead flow cytometry, confirmation (AID 1840; in the data active means binding response below about 74% or above about 130%; inactive means in between); settings: at 10 µM, actives lie on both sides
# [16] = target: Guanine nucleotide-binding protein G(o) subunit alpha (Homo sapiens) + Regulator of G-protein signaling 19 (Homo sapiens) (UniProt P09471+P49795); assay: RGS19 interaction with Gαo, hit retest – biochemical, single point, multiplexed bead flow cytometry, confirmation (AID 1841; in the data active means response below about 50% or above about 160%; inactive means in between;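 further: 100% = no compound control and 0% = blank background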); settings: bead-based flow cytometry RGS19-Galphao binding; at 10 µM; actives lie on both sides
# Guanine nucleotide-binding protein G(o) subunit alpha (Homo sapiens) + Regulator of G-protein signaling 19 (Homo sapiens), sequence (P09471 whole entry, looked up): as above
# Guanine nucleotide-binding protein G(o) subunit alpha (Homo sapiens) + Regulator of G-protein signaling 19 (Homo sapiens), sequence (P49795 whole entry, looked up): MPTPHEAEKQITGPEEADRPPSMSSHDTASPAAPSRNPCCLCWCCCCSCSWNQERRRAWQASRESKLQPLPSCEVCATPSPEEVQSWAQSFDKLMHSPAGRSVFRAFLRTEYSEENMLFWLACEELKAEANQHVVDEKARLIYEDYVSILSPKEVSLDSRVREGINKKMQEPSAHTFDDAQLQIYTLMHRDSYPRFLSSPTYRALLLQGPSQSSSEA
smiles,measurement,setting,value
Cc1ccc(C)c(OCCn2cc(C(=O)O)c3ccccc32)c1,"fluorescence, percent of control (lower = inhibition)",[1],47.5%
same,"GTP binding, percent of control",[2],91.6%
same,outcome,[3],inactive
same,"GTP binding signal, raw median fluorescence (lower = inhibition) (MCF (arbitrary fluorescence units))",[4],304
same,outcome,[5],inactive
OC(CNCCc1ccc(Cl)cc1)COc1ccc2ccccc2c1 (centres undefined),"fluorescence, percent of control (lower = inhibition)",[1],40.2%
same,"GTP binding, percent of control",[2],85.7%
same,outcome,[3],inactive
same,outcome,[5],inactive
CCc1ccc(NS(=O)(=O)c2ccc3[nH]cc(C(=O)N4CCc5ccccc54)c(=O)c3c2)cc1,"GTP binding, percent of control",[2],62.6%
same,outcome,[3],inactive
same,"GTP binding signal, raw median fluorescence (lower = inhibition) (MCF (arbitrary fluorescence units))",[4],167
same,outcome,[5],inactive
Cc1cn2c(nc(=O)c3cccnc32)s1,"GTP binding signal, raw median fluorescence (lower = inhibition) (MCF (arbitrary fluorescence units))",[4],126
NS(=O)(=O)c1ccc(N2N=C(c3ccccc3)CC2c2cccc(F)c2)cc1 (centres undefined),"GTP binding, percent of control",[2],50% and 86.8%
same,outcome,[3],inactive
same,"GTP binding signal, raw median fluorescence (lower = inhibition) (MCF (arbitrary fluorescence units))",[4],0 and 100
same,outcome,[5],inactive
COc1ccc(C2CC(c3ccccc3)=NN2c2ccc(S(N)(=O)=O)cc2)cc1 (centres undefined),"GTP binding, percent of control",[2],84.1%
same,outcome,[3],inactive
same,"GTP binding signal, raw median fluorescence (lower = inhibition) (MCF (arbitrary fluorescence units))",[4],260 and 239
same,outcome,[5],inactive
O=C(O)c1ccccc1NCCc1ccc(Cl)cc1,"GTP binding, percent of control",[2],87%
same,outcome,[5],inactive
CCOc1ccc(NC(=O)CSc2nc3ccccc3c(=O)n2Cc2cccs2)cc1,RGS16–Galpha-o binding response,[6],-1.24%
same,RGS19–Galpha-o binding response,[7],116%
same,RGS4–Galpha-o binding response,[8],84.3% (active)
same,RGS7–Galpha-o binding response,[9],81.9%
same,RGS8–Galpha-o binding response,[10],75.5%
same,inhibition,[11],1.1% (inactive)
same,binding response (% of control),[12],101% (inactive)
same,response (percent of control binding),[13],104% (inactive)
same,response (% of control binding),[14],104% (inactive)
same,binding response (% of control),[15],102% (inactive)
same,response (percent of control binding),[16],102% (inactive)
CN(C)CCN=c1cc(-c2ccccc2)oc2ccc(Cl)cc12,RGS16–Galpha-o binding response,[6],103%
same,RGS19–Galpha-o binding response,[7],95.4%
same,RGS4–Galpha-o binding response,[8],110% (active)
same,RGS7–Galpha-o binding response,[9],155%
same,RGS8–Galpha-o binding response,[10],102%
same,inhibition,[11],-3.8% (inactive)
same,binding response (% of control),[12],107% (inactive)
same,response (percent of control binding),[13],111% (inactive)
same,response (% of control binding),[14],113% (inactive)
same,binding response (% of control),[15],107% (inactive)
same,response (percent of control binding),[16],108% (inactive)
O=C(Nc1cccc(-c2nc3ccccc3[nH]2)c1)c1ccc(C(=O)Nc2cccc(-c3nc4ccccc4[nH]3)c2)cc1,RGS16–Galpha-o binding response,[6],219%
same,RGS19–Galpha-o binding response,[7],436%
same,RGS4–Galpha-o binding response,[8],132% (active)
same,RGS7–Galpha-o binding response,[9],495%
same,RGS8–Galpha-o binding response,[10],112%
same,inhibition,[11],1% (inactive)
same,binding response (% of control),[12],104% (inactive)
same,response (percent of control binding),[13],126% [activator] (active)
same,response (% of control binding),[14],131% [activator] (active)
same,binding response (% of control),[15],108% (inactive)
same,response (percent of control binding),[16],217% (active)
CC(=O)c1ccc(NC(=S)NC(=O)CC(C)C)cc1,RGS16–Galpha-o binding response,[6],21.8%
same,RGS19–Galpha-o binding response,[7],162%
same,RGS4–Galpha-o binding response,[8],91.6% (active)
same,RGS7–Galpha-o binding response,[9],91.6%
same,RGS8–Galpha-o binding response,[10],81.4%
same,inhibition,[11],3.2% (inactive)
same,binding response (% of control),[12],99.1% (inactive)
same,response (percent of control binding),[13],86.2% (inactive)
same,response (% of control binding),[14],93.9% (inactive)
same,binding response (% of control),[15],93.6% (inactive)
same,response (percent of control binding),[16],87.5% (inactive)
Cc1c(CN2CCCC(C(=O)c3cccc(Cl)c3)C2)c(=O)n(-c2ccccc2)n1C (centres undefined),RGS16–Galpha-o binding response,[6],97.1%
same,RGS19–Galpha-o binding response,[7],50.3%
same,RGS4–Galpha-o binding response,[8],107% (active)
same,RGS7–Galpha-o binding response,[9],230%
same,RGS8–Galpha-o binding response,[10],95%
same,inhibition,[11],-1.5% (inactive)
same,binding response (% of control),[12],102% (inactive)
same,response (percent of control binding),[13],106% (inactive)
same,response (% of control binding),[14],102% (inactive)
same,binding response (% of control),[15],103% (inactive)
same,response (percent of control binding),[16],104% (inactive)
